# The full data set covers some 8,800 targets. This sample favours those with a hit. About 0.5% of all pairs of compound and target were hits. A number with no mark means an inactive call.
# Key:
# Experiment in all cases: log2 fold change, soluble protein after heating vs DMSO (PISA); higher = thermal stabilisation; K562 lysate, 10 uM; active = over 0.2 and 3.5 SD of the protein, either way, in both replicates (recomputed)
# [1] = compound: C=CC(=O)N1CCC[C@@H](n2nc(-c3ccc(Oc4ccccc4)cc3)c3c(N)ncnc32)C1 [ibrutinib]
# Procedure, shortened: (§1)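 Following dounce homogenisation of K562 pellets in PBS pH 7.4 with 1 mM MgCl2, crude extract at 1 mg/mL protein was incubated for 30 min with 10 μM compound. Aliquots were then heated for 3 min over 48°C-58°C and pooled, NP-40 was added to 0.5% at 4°C, and soluble protein was recovered as the supernatant at 21,000xg for 90 min. Channel-sum-equalised TMTpro 16plex LC-MS/MS quantified this protein. Each value, from duplicates, is a log-two fold change in thermal stability relative to solvent controls.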
# [2] = compound: CC(=O)c1cnc2ccc(-c3cc(Cl)c(O)c(Cl)c3)nc2c1N[C@H]1CC[C@H](CN(C)C)CC1
# Procedure, shortened: as §1
# [3] = compound: CC(C)(C)Cn1c(N)nc2ccc(-c3[nH]c(C(C)(C)C)nc3-c3ccc(F)cc3)nc21 [ralimetinib]
# Procedure, shortened: as §1
# [4] = compound: CC(C)(O)CC(=O)NCCn1ccc2ncnc(Nc3ccc(Oc4cccc(C(F)(F)F)c4)c(Cl)c3)c21
# Procedure, shortened: as §1
# [5] = compound: CC(C)C1=C2N=C(C=C(N2N=C1)NCC3=CC=CC=C3)NCCCCCCN
# Procedure, shortened: as §1
# [6] = compound: CC1=C(C(CC(=O)N1)C2=CC=C(C=C2)C(F)(F)F)C(=O)NC3=C(C=C4C(=C3)C=NN4)F
# Procedure, shortened: as §1
# [7] = compound: CC1=C(C2=C(C=C1)C(=O)C3=CC=CC=C3N2CCCN)C
# Procedure, shortened: as §1
# [8] = compound: CC1=C(C=C(C=C1)NC(=O)C2=CC(=CC=C2)C(C)(C)C#N)NC3=CC4=C(C=C3)N=CN(C4=O)C
# Procedure, shortened: as §1
# [9] = compound: CC1=C(C=C(C=C1)NC(=O)C2=CC(=CC=C2)N(C)C)NC(=O)C3=CC=C(C=C3)O
# Procedure, shortened: as §1
# [10] = compound: CC1=CC=C(C=C1)SC2=C3C=C(SC3=CN=C2)C(=O)N
# Procedure, shortened: as §1
# [11] = compound: CCCS(=O)(=O)Nc1ccc(F)c(C(=O)c2c[nH]c3ncc(-c4ccc(Cl)cc4)cc23)c1F [vemurafenib]
# Procedure, shortened: as §1
# [12] = compound: CCCS(=O)(=O)Nc1ccc(F)c(C(=O)c2c[nH]c3ncc(Cl)cc23)c1F
# Procedure, shortened: as §1
# [13] = compound: CCN(CCCOc1ccc2c(Nc3cc(CC(=O)Nc4cccc(F)c4)[nH]n3)ncnc2c1)CCOP(=O)(O)O [barasertib]
# Procedure, shortened: as §1
# [14] = compound: CC[C@@H]1C(=O)N(C)c2cnc(Nc3ccc(C(=O)NC4CCN(C)CC4)cc3OC)nc2N1C1CCCC1
# Procedure, shortened: as §1
# [15] = compound: CC[C@@H]1C(=O)N(C)c2cnc(Nc3ccc(C(=O)N[C@H]4CC[C@H](N5CCN(CC6CC6)CC5)CC4)cc3OC)nc2N1C(C)C [volasertib]
# Procedure, shortened: as §1
# [16] = compound: CCn1c(C(=O)N(C2CC2)C2CC2)cc2c3c(ncn3C)c(Nc3cc(C)n(C)n3)nc21
# Procedure, shortened: as §1
# [17] = compound: CCn1cc(-c2ccnc3[nH]c(-c4cccc(CN(C)C)c4)cc23)c(-c2ccc(NC(=O)N(C)C)cc2)n1
# Procedure, shortened: as §1
# [18] = compound: CN1CCC(CNc2ccc3ncc(-c4cccc(OC(F)(F)F)c4)n3n2)CC1
# Procedure, shortened: as §1
# [19] = compound: CN1CCN(CCOc2cc(OC3CCOCC3)c3c(Nc4c(Cl)ccc5c4OCO5)ncnc3c2)CC1 [saracatinib]
# Procedure, shortened: as §1
# [20] = compound: CN1CCN(c2nc(C3=C(c4c[nH]c5ccccc45)C(=O)NC3=O)c3ccccc3n2)CC1 [sotrastaurin]
# Procedure, shortened: as §1
# Sequence of UniProt O14617 (O14617 whole entry, looked up): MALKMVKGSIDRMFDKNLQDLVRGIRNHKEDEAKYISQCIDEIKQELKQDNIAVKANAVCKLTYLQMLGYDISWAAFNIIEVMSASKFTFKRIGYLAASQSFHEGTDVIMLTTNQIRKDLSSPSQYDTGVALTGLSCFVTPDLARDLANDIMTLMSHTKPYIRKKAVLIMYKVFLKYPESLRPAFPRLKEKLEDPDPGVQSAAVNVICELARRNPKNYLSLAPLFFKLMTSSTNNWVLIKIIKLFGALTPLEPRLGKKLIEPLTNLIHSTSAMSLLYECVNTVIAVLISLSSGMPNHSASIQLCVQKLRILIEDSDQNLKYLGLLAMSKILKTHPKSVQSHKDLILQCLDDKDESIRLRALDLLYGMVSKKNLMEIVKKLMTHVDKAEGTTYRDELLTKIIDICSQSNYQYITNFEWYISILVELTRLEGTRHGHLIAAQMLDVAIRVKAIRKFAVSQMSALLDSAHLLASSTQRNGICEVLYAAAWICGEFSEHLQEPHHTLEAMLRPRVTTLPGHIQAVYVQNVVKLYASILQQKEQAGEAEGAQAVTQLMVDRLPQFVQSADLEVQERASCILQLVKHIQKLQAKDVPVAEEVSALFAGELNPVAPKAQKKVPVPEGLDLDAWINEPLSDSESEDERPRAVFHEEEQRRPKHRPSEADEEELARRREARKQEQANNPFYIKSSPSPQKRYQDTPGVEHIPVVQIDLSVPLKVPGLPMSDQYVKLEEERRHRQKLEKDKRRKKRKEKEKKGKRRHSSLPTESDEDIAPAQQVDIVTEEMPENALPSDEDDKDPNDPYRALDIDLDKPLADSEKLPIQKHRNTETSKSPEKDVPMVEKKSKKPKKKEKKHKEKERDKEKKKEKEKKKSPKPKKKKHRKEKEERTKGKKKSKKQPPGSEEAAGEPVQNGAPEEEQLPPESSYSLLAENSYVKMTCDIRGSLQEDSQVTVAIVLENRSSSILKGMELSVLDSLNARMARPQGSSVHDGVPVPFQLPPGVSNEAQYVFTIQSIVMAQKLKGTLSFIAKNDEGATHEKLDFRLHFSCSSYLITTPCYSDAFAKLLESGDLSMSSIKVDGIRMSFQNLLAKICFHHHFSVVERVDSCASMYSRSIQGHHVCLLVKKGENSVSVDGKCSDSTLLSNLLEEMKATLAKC
# Sequence of UniProt O14727 (O14727 whole entry, looked up): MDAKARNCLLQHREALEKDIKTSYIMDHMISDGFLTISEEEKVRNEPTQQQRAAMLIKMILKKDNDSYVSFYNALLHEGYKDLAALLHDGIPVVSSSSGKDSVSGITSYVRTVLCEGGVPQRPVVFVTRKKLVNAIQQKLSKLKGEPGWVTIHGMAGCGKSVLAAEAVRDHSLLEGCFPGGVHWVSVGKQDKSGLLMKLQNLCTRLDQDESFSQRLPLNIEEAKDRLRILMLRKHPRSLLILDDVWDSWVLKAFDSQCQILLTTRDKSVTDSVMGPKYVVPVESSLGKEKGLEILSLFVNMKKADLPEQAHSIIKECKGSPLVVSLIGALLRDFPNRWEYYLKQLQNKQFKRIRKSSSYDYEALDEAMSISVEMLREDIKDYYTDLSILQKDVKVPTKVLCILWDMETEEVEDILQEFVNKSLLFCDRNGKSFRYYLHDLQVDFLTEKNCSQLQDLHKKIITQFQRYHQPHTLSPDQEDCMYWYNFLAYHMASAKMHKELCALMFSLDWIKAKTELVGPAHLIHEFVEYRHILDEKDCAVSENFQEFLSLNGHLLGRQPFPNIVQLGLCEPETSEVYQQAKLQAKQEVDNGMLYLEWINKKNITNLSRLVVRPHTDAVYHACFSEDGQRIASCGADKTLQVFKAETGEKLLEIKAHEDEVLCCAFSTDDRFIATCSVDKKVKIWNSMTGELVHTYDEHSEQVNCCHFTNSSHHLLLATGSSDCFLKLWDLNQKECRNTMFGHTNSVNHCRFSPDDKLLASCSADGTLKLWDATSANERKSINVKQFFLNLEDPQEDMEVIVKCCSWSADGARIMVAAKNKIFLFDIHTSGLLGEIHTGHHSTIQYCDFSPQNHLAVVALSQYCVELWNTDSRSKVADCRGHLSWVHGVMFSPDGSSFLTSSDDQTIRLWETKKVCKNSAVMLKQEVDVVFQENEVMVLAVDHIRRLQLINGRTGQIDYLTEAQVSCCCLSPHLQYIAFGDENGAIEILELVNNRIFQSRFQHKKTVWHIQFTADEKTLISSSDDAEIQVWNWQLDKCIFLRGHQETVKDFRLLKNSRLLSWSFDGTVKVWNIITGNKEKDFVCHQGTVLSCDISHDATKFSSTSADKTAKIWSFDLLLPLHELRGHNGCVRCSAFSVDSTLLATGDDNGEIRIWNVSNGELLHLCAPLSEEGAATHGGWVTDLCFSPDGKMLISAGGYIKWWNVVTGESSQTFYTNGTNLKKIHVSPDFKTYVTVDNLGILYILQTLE
# Sequence of UniProt P35611 (P35611 whole entry, looked up): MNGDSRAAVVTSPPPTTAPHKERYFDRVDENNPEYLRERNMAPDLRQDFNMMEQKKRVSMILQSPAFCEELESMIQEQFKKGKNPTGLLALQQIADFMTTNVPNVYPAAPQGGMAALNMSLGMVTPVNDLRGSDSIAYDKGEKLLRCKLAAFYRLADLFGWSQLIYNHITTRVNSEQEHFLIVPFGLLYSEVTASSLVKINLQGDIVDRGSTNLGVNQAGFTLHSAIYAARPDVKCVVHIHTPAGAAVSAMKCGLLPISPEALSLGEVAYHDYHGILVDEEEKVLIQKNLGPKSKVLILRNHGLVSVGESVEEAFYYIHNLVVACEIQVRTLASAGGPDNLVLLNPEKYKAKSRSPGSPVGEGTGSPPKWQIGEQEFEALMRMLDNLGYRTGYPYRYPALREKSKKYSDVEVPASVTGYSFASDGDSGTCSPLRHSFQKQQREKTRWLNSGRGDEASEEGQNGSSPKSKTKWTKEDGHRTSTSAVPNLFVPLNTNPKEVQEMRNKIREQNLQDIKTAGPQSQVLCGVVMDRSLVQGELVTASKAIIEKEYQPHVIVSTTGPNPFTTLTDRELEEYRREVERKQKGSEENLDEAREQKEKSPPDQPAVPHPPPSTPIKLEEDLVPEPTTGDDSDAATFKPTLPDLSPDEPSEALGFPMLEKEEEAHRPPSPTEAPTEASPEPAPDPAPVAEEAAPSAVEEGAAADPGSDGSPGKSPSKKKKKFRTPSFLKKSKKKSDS
# Sequence of UniProt Q12797 (Q12797 whole entry, looked up): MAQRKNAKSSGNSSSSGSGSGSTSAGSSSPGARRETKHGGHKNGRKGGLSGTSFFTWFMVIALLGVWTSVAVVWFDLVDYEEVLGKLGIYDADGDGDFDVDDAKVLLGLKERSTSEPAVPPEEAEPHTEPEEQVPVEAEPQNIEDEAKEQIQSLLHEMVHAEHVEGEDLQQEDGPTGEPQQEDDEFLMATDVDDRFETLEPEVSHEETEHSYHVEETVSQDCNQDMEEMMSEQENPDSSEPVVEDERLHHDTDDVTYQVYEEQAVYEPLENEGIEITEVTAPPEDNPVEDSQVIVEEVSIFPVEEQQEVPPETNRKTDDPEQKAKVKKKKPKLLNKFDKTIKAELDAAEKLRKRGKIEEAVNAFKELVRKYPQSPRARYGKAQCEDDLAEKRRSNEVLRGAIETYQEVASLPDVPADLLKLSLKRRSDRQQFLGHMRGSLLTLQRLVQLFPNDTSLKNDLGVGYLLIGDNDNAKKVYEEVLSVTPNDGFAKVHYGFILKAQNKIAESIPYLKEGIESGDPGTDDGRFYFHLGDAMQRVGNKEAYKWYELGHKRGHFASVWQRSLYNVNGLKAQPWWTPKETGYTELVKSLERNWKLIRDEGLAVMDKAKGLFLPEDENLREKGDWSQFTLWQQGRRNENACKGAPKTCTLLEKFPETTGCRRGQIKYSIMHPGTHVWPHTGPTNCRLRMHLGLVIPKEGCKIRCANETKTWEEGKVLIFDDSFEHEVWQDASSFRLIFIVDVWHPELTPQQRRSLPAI
# Sequence of UniProt Q9H1I8 (Q9H1I8 whole entry, looked up): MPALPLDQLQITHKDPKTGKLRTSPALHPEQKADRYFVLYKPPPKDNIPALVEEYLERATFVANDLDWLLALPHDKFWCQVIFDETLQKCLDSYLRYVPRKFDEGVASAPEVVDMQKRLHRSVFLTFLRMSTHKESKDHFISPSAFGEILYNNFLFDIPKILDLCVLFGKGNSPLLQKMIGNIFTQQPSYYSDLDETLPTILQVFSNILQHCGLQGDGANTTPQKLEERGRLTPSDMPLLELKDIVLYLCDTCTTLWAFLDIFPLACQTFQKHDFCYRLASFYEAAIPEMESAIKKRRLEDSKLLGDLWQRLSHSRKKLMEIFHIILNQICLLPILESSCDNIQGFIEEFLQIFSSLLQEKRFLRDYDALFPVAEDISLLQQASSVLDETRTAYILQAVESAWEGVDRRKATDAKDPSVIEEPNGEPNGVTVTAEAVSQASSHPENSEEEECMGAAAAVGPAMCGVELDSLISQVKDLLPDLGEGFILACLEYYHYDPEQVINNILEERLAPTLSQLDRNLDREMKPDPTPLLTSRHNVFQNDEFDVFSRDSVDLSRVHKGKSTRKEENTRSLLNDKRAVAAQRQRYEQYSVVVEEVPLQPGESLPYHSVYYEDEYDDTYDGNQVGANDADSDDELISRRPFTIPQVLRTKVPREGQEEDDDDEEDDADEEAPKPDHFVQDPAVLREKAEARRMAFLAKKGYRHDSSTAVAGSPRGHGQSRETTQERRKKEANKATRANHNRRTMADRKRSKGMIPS
# Sequence of UniProt Q9UH62 (Q9UH62 whole entry, looked up): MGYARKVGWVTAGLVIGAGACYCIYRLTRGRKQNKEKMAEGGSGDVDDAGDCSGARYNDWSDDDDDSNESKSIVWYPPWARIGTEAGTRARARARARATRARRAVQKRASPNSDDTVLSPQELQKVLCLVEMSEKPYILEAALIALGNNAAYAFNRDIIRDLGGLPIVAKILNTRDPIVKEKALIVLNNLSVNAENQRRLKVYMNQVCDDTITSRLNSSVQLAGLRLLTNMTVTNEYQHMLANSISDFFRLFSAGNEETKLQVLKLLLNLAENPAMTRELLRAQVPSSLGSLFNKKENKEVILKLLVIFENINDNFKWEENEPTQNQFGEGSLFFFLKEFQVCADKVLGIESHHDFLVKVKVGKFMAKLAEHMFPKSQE
Target,log2 fold change [1],log2 fold change [2],log2 fold change [3],log2 fold change [4],log2 fold change [5],log2 fold change [6],log2 fold change [7],log2 fold change [8],log2 fold change [9],log2 fold change [10],log2 fold change [11],log2 fold change [12],log2 fold change [13],log2 fold change [14],log2 fold change [15],log2 fold change [16],log2 fold change [17],log2 fold change [18],log2 fold change [19],log2 fold change [20]
AGL (UniProt P35573),-0.007,0.01,0.048,0.018,-0.006,-0.004,0.021,-0.017,0,0.027,-0.014,0.002,-0.015,-0.063,-0.058,0.013,0.131,-0.083,0.013,0.049
AP3D1 isoform 5 (UniProt O14617),0.033,-0.012,0.028,-0.012,-0.007,-0.014,-0.024,0.011,0.01,0.006,-0.001,-0.002,0.036,-0.004,0,0.002,-0.08,0.034,0.001,0.013
ARMCX3 (UniProt Q9UH62),-0.073,-0.027,0.006,0.013,-0.042,-0.053,-0.029,0.004,0.039,0,-0.024,0.027,0.102,-0.033,-0.045,0.021,-0.01,-0.049,0.012,0.016
APAF1 (UniProt O14727),0.027,0.063,0.031,-0.04,0.009,0.008,-0.005,0.003,0.002,0.022,-0.014,-0.012,0.073,-0.087,-0.056,0.001,0.115,-0.012,-0.028,0.015
ADD1 isoform 3 (UniProt P35611),-0.006,-0.009,0,-0.01,-0.005,0.007,-0.038,0.005,-0.009,-0.019,-0.025,-0.002,-0.001,0.036,0.007,-0.002,-0.013,0.054,0.002,0
ASCC2 (UniProt Q9H1I8),-0.328 (active),0.029,0.057,-0.041,0.012,0.004,0.02,0.01,0.064,-0.01,0.037,0.069,0.025,-0.054,-0.024,0.007,0.051,-0.103,0.04,0.027
APOB (UniProt P04114),-0.025,-0.016,-0.052,-0.195,0.011,-0.02,-0.089,0.063,-0.005,-0.036,-0.006,0.039,0.03,-0.009,0.026,-0.189,-0.224 (active),0.092,0.029,0.024
ASPH (UniProt Q12797),0.015,-0.004,-0.006,-0.001,-0.028,0.052,0.076,-0.025,0.025,0,0.009,0.009,-0.001,0.03,0.002,-0.018,0.011,-0.024,0.055,0.01
